In PubChem BioAssay AID527 (NMMLSC, 2006) one finds inhibition data, which are given here for 45 compounds.

This assay in a line: blockers of AIP-driven agr signalling in S. aureus – RNAIII-GFP reporter, flow cytometry, primary screen (AID 527).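 Also: 0% = AIP-stimulated control and 100% = unstimulated bacteria without AIP.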 The settings on record: S. aureus RN6390 RNAIII-GFP reporter, AIP-induced, flow cytometry 3 h, at 2 µM, stronger effect = higher value. In general terms: In flow cytometry, cells or beads pass a laser one at a time.
Where [1] appears, read: measured here: inhibition of GFP MFI.

The campaign covered roughly 24,000 compounds. About 65 (0.3%) were called active.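 The calls were made as follows: active = share of bacteria positive for the green fluorescent reporter and its mean brightness both inhibited by 50% or more; inactive = the rest, inconclusive results apart.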 Only a selection was taken, and actives are over-represented in it overall.

For the compound `Cc1cccn2c(=O)c3cc(C(=O)NCc4ccccn4)n(C)c3nc12`, the inhibition (usually the change of the read-out against control, counted positive when it falls) is -3.5% (inactive). In addition, the inhibition under setting [1] amounted to -9.7%.

`COc1ccc(CC(=O)Nc2ccc(-c3nnc(-c4ccc(C)cc4)o3)cc2)cc1`: the inhibition was 7.6% (inactive). For the same compound, the inhibition under setting [1] is 35.1%.

Turning to `CCOC(=O)CSc1nnc(NC(=O)c2cccc(S(=O)(=O)N3CCCCC3)c2)s1`, the inhibition was -0.3% (inactive). The inhibition under setting [1] came to 13%.

For the compound `COc1ccc(Cl)cc1S(=O)(=O)N1CCN(CC(=O)C(C)(C)C)CC1`, the inhibition is -2.8% (inactive). For the same compound, the inhibition under setting [1] is -8.9%.

As to `O=C(Nc1nccs1)C1CCCN1S(=O)(=O)c1cccc2cccnc12` (stereo not given), the inhibition is 10.8% (inactive). Besides, the inhibition under setting [1] is 6.8%.

With `COc1cc(C(O)c2nc3ccccc3n2C)cc(OC)c1OC` (stereo not given), the inhibition is -4% (inactive). Moreover, under setting [1], the inhibition was -99.6%.

As to `CS(=O)(=O)NCc1ccc(C(=O)NCc2ccccc2)cc1`, the inhibition was -0.2% (inactive). In addition, the inhibition under setting [1] was -1.2%.

On to `COCCNC(=S)c1ccc(OC)cc1`, for which the inhibition is -3.4% (inactive). Further, the inhibition under setting [1] is -6.1%.

For `CC(=O)c1cc2c(cc1NC(=O)CN1CCCCCC1)OCO2`, the inhibition was -3.5% (inactive). Further, under setting [1], the inhibition is -12.2%.

Consider `COc1ccccc1C(=O)N1CCN=C1SCc1cccnc1`, for which the inhibition is -1.3% (inactive). The inhibition under setting [1] was -5.4%.

Turning to `COc1ccc(C(=O)Nc2cccnc2)cc1C(=O)Nc1cccnc1`, the inhibition is 2.2% (inactive). In addition, the inhibition under setting [1] was 2.6%.

Consider `NC(=O)C1(N2CCCCC2)CCN(C(=O)c2ccc(C#Cc3ccccc3)o2)CC1`, for which the inhibition is 14.7% (inactive). Besides, the inhibition under setting [1] turned out to be 41.9%.

In the case of `Cc1cccc(N2CCN(Cc3c(C)n(C)n(-c4ccccc4)c3=O)CC2)c1C`, the inhibition was -0.1% (inactive). The inhibition under setting [1] was -1.8%.

For `O=C(O)Cc1ccc(-c2ccccc2)cc1`, the inhibition was -0.8% (inactive). The inhibition under setting [1] is 3.1%.

Turning to `COc1ccc(N2C(=O)c3cccc4cccc(c34)C2=O)nn1`, the inhibition is -1.1% (inactive). In addition, the inhibition under setting [1] stood at -16.4%.

Regarding `Cc1cc(NC(=O)CSc2nnc(-c3ccc(Cl)s3)o2)no1`, the inhibition is -5.9% (inactive). In addition, under setting [1], the inhibition was -26.8%.

As for `O=C(NCCc1ccccn1)c1ccc(COc2ccccc2)o1`, the inhibition was -0.4% (inactive). For the same compound, the inhibition under setting [1] was -1.9%.

Regarding `Cc1nc2nc[nH]n2c(=O)c1NC(=O)c1cccc(OCC(C)C)c1`, the inhibition is -5.4% (inactive). For the same compound, the inhibition under setting [1] is -8.1%.

With `CC1CCN(c2oc(-c3ccccc3F)nc2C#N)CC1`, the inhibition was 0.5% (inactive). Moreover, the inhibition under setting [1] is 3.2%.

Turning to `Cc1nc2ccc(S(=O)(=O)NCC(=O)NCCN3CCCCC3C)cc2s1` (stereo not given), the inhibition is -2.2% (inactive). In addition, the inhibition under setting [1] is -14.7%.

Take `CCn1cc(C(=O)NCC2CCCO2)c(=O)c2cc(S(=O)(=O)N3CCCCC3)ccc21` (stereo not given): the inhibition is -8.4% (inactive). Also, the inhibition under setting [1] is -14.4%.

On to `CCOC(=O)N1CCC(NC(=O)c2ccc3nc(N4CCOCC4)sc3c2)CC1`, for which the inhibition is -5.4% (inactive). The inhibition under setting [1] is -36.9%.

For `Cc1cc(Cl)c(S(=O)(=O)Nc2ccc3c(c2)OCCO3)cc1OCC(N)=O`, the inhibition is -0.7% (inactive). In addition, the inhibition under setting [1] was -17.3%.

On to `Cc1ccccc1NC(=O)Cc1nnc(SCC(=O)N2CCN(c3ccccc3)CC2)n1C`, for which the inhibition was -0.1% (inactive). Further, the inhibition under setting [1] is 7.2%.

As for `CCS(=O)(=O)N1CCCC(C(=O)NCCCN(C)Cc2ccccc2)C1` (stereo not given), the inhibition was -4.7% (inactive). Also, the inhibition under setting [1] was determined as -9.5%.

As to `Cc1ccccc1NC(=O)c1ccccc1`, the inhibition was -2.3% (inactive). Besides, the inhibition under setting [1] stood at -11.3%.

As to `CCCNC(=O)Nc1ccccc1C(=O)Nc1ccc(OC)cc1`, the inhibition was 1.7% (inactive). Also, under setting [1], the inhibition came out at 13.6%.

As for `CCOc1ccc(NC(=O)CC2NCCNC2=O)cc1` (stereo not given), the inhibition was 0.5% (inactive). The inhibition under setting [1] turned out to be 16.7%.

With `Cc1nc2ccc(S(=O)(=O)NC(C(=O)N3CCCCCC3)C(C)C)cc2s1` (stereo not given), the inhibition is 0.8% (inactive). For the same compound, the inhibition under setting [1] was -1%.

Turning to `O=C(CSc1nnc(-c2c[nH]c3ccccc23)n1-c1ccc(F)cc1)NCc1ccco1`, the inhibition is -0.1% (inactive). For the same compound, the inhibition under setting [1] amounted to 3.9%.

With `CC(=O)c1cccc(S(=O)(=O)N2CCC(n3nnc4cc(F)ccc43)CC2)c1`, the inhibition is -1.4% (inactive). The inhibition under setting [1] amounted to -26.3%.

On to `CC(C)(C)C(=O)CCN1C(=O)C2(OCCO2)c2ccccc21`, for which the inhibition is -2.2% (inactive). Further, the inhibition under setting [1] was -21.9%.

Take `N#CCCn1cnc2ccccc21`: the inhibition is 2.1% (inactive). Also, the inhibition under setting [1] came out at 38.9%.

For the compound `COC(=O)Cn1c(=NC(=O)CSCC(=O)Nc2cc(C)on2)sc2ccccc21`, the inhibition is 0.4% (inactive). The inhibition under setting [1] stood at 4.6%.

With `Cc1cc(=O)n2nc(N3CCCC3C(=O)NCCCN3CC(C)CC(C)C3)sc2n1` (stereo not given), the inhibition was 2.5% (inactive). Besides, the inhibition under setting [1] was 17.6%.

For `CCOC(=O)CSC1=C(C#N)C(c2sccc2C)CC(=O)N1` (stereo not given), the inhibition was -0.9% (inactive). For the same compound, the inhibition under setting [1] is -28.9%.

Turning to `CC(C)(C)c1ccc(C(=O)NCCC(=O)NCc2ccco2)cc1`, the inhibition is -2.6% (inactive). In addition, under setting [1], the inhibition worked out at 1.1%.

As to `COC(=O)c1ccc2c(=O)n(CC3CCCO3)c(=S)[nH]c2c1` (stereo not given), the inhibition was -2.1% (inactive). For the same compound, the inhibition under setting [1] is 1.7%.

Regarding `O=C(c1ccccc1)c1ccc2nc(N3CCCCC3)c3nncn3c2c1`, the inhibition is -1.8% (inactive). In addition, the inhibition under setting [1] is -34.9%.

On to `CC1CN(C(=O)c2ccc3c(c2)OCO3)OC(c2ccccc2)O1` (stereo not given), for which the inhibition was 6% (inactive). Further, the inhibition under setting [1] was 10.1%.

Regarding `O=C(CC(NCCN1CCOCC1)C(=O)O)Nc1cccc(Cl)c1` (stereo not given), the inhibition is -0.4% (inactive). Under setting [1], the inhibition is 7.8%.

For the compound `CCOC(=O)c1ccc(Nc2cc(C)nc3nc(C)nn23)cc1`, the inhibition is -5.5% (inactive). Under setting [1], the inhibition was -32.8%.

As for `CC(C)CCNC(=O)CCNS(=O)(=O)c1ccc(Cl)cc1`, the inhibition was 2.3% (inactive). Also, the inhibition under setting [1] was 8%.

As for `O=C(CN1CCOCC1)N1CCCc2c1c(=O)oc1ccc(OCc3ccccc3)cc21`, the inhibition is 7.9% (inactive). Moreover, under setting [1], the inhibition stood at 27.4%.

Regarding `Cc1cccc(C)c1NC(=O)N1CC=C(n2c(=O)[nH]c3ccccc32)CC1`, the inhibition was 8.3% (inactive). Further, under setting [1], the inhibition was 17.1%.
